Laboratory results reported in PubChem BioAssay AID1645851 (National Center for Advancing Translational Sciences (NCATS), 2021).
About 1,200 (0.86%) of roughly 140,000 compounds were called active. Many of the other results were omitted from the sample, so actives are more common in it than they were. A number with no mark means an inactive call. Cut-off read from the data, not from the text of the source: active = activity change below about -25%; inactive = the rest.

target: Inositol hexakisphosphate kinase 1 (Homo sapiens) (UniProt Q92551); assay: Primary qHTS assay for small molecule inhibitors of Inositol hexaphosphate kinase 1 (IP6K1); details: ADP-Glo luminescence, 2 h, stronger effect = lower value; note: series mostly up to about 58 µM
In short: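 ADP-Glo luminescence measures ADP made by human IP6K1 during a 2 h RT reaction with ATP/IP6 (mix at 1.3 mM/130 uM); top library doses 57.5 and 19.1 uM final.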
% is set by controls: 0 for no effect and ±100 for the full control effect.

Chain of Inositol hexakisphosphate kinase 1 (Homo sapiens) (Q92551 whole entry, looked up): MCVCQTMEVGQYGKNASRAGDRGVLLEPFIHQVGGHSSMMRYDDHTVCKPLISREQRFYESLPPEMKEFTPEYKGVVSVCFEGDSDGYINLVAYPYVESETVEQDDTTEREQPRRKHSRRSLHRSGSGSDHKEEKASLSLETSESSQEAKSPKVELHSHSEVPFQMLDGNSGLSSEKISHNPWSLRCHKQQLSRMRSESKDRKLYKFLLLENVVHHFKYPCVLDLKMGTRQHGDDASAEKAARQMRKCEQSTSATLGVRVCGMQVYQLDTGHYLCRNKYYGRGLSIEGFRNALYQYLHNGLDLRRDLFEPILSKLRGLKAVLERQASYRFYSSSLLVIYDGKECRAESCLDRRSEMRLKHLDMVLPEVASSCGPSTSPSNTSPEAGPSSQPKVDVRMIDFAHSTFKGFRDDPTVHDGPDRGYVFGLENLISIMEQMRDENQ

SMILES | activity change
N#CC1CCN(C(=O)c2ccc3nnc(Cc4ccco4)n3c2)CC1 | 2.16%
COc1ccc(C(=O)N2CCCC2C(=O)N2CCCC2c2nc3ccncc3[nH]2)cc1 (stereo not given) | 15.6%
CN(C)c1ccc(CN2CCC(N3Cc4ccccc4C3=O)CC2)cc1 | -12.5%
CCc1ccc(N2C(=O)CN(S(=O)(=O)CC)CC2(C)C(=O)NC2CCCCC2)cc1 (stereo not given) | -13.3%
CCOc1ccccc1CNC(=O)c1ccc(-n2c(C)cc3c2CCC(C)C3)cc1 (stereo not given) | 14.3%
Cn1cc(C(=O)N2CCC(C(=O)N3CCCCCCNC(=O)CC3)CC2)cn1 | -7.37%
C#C[C@]1(O)CC[C@H]2[C@@H]3CCC4=CC(=O)CC[C@@H]4[C@H]3CC[C@@]21CC | 3.56%
O=C1CCC2(C(=O)NCCCN3CCCC3)CCC=C2N1C1CCCC1 (stereo not given) | 9.28%
COc1ccc(-c2ccc3ncc(Nc4cc(F)cc(N5CCOCC5)c4)n3n2)cn1 | -29.7% (active)
COC(=O)NC1CCN(Cc2ccc(-c3cc(F)ccc3OC)cc2)C1 (stereo not given) | 6.69%
CC1=C[C@@H](CNC(C)C)[C@H](C(C)C)C[C@H]1Cc1nnc(-c2ccc(C)cc2)o1 | -3.97%
CCc1ccccc1NC(=O)c1ccc(F)c(S(=O)(=O)NC2CCCCCC2)c1 | 15.5%
Cc1ccc(CNC(=O)CCc2c(C)nc3c(c(C)nn3-c3ccccc3)c2C)cc1 | -26.3% (active)
Cc1noc2c(-c3cccc(CO)c3)cc(-c3ccccc3)nc12 | -16.9%
CCOc1cccc2c1OC[C@@H]1CN(CCOC)C(=O)CCN(C(=O)c3ccccc3OC)[C@H]21 | -8.59%
CCOC(=O)c1ccc(NC(=O)c2nc(SCc3ccc(F)cc3)ncc2Cl)cc1 | -10%
CC(C)(Oc1nn(Cc2cccc(Cl)c2)c2ccccc12)C(=O)Nc1cccnc1 | -0.544%
O=C(c1cccc(OC2CN(Cc3nccs3)C2)c1)N1CCOCC1 | -3.36%
COc1ccc(-c2nc(-c3ccccc3)nc3c2CN(C(=O)c2ccc(C)cc2)CC3)cc1 | 6.25%
CC(O)CNC(=O)c1ccc(-c2ncc3cnc(C4=CCOCC4)cn23)cc1 (stereo not given) | -10.8%
O=C(OCc1ccccc1)N1CCOCC12CCN(Cc1ccncc1Cl)CC2 | 13%
CCOC(=O)c1cc2c(=O)n3ccccc3nc2n(CC2CCCO2)c1=NC(=O)c1ccccc1F (stereo not given) | -9.99%
O=C(NCc1ccc(F)cc1)C1CCN(c2nccc(Nc3ccccc3F)n2)CC1 | 18.1%
CCOC(=O)c1ccc(NC(=O)CCS(=O)(=O)c2ccc3c(c2)oc(=O)n3C)cc1 | 9.62%
O=c1cc(N2CCOCC2)oc2c(Nc3cccc(Cl)c3)nccc12 | -31% (active)
Cc1cccc(N2CCN(c3ccc(C(=O)O)cc3NC(=O)c3ccccc3F)CC2C)c1 (stereo not given) | -32.2% (active)
COc1ccc(-c2cc(C(=O)NCC(F)(F)F)c3c(C4CCCN4)nn(C)c3n2)cc1 (stereo not given) | -2.22%
O=c1c2nc(-c3ccccc3)ccc2ncn1Cc1ccccc1 | 5.89%

SMILES | activity change
CCOc1ccccc1NC(=O)CN1C(=O)C(c2ccccc2)=NC12CCCC2 | 7.82%
O=C(NCC1CN(C(=O)c2cnccn2)CC12CCOCC2)N1CCCC1 (stereo not given) | 5.72%
COc1ccccc1-c1ccc(CN2CCC(NC(=O)c3ccncc3)C2)cc1 (stereo not given) | 24.3%
O=C(C1CCN(Cc2ccccc2-c2ccccc2F)CC1)N1CCC(c2ccccc2)CC1 | 20.1%
O=c1ncn(Cc2ccccc2)c2ccc(-c3ccoc3)nc12 | -29% (active)
O=C(Nc1cccc(NC(=O)c2ccc(Br)cc2)c1)c1ccccc1 | -16%
CN(C)CC1(O)CCC2(CCN(C(=O)c3ccc4ccccc4n3)CC2)CC1 | -13.2%
Cc1noc(-c2ccc(OC3CN(C(=O)c4ccco4)C3)cc2)n1 | 5.28%
C(=C\c1ccccc1)/CN1CCN(c2nccc(-c3cccnc3)n2)CC1 | -36.7% (active)
CN1CC(=O)N(C2CCC2)Cc2c(NCC(C)(C)C)ncnc21 | 15.1%
COc1cc(NC(=O)Nc2cccc(CNC(=O)O[C@H]3CCOC3)c2)ccc1-c1cnco1 | -31.9% (active)
COc1ccc(-c2nc(CCNC(=O)c3ccc(Br)o3)cs2)cc1 | -32.8% (active)
O=C(C1CCCN(C(=O)C2CC2)C1)N1CCC(N2CCCC2=O)CC1 (stereo not given) | -0.186%
COCCNC(=O)c1cc(-c2cccc(Cl)c2)on1 | -0.0295%
CCN1c2cc(C(=O)NCc3ccccc3C(F)(F)F)ccc2C(=O)N2CCCCCC21 (stereo not given) | -7.94%
O=c1cc(-c2cccnc2)oc2c(-c3ccccc3O)nccc12 | -32.5% (active)
N#Cc1ccc(CN2CC(Oc3ccc(F)cc3F)C2)cc1 | -14.3%
COc1ccccc1C(=O)N1CCCC2(C1)Nc1cccnc1NC2=NCc1ccccc1 (stereo not given) | 6.92%
CC1(c2ccccc2)N(Cc2ccccc2F)C(=O)OC12CCN(Cc1cccc(O)c1)CC2 (stereo not given) | -6.41%
FC(F)(F)c1ccc(CN2CCC3(CC(c4cccc(C(F)(F)F)c4)=NO3)C2)cc1 (stereo not given) | -5.41%
CCOC(=O)c1ccc(CSc2nnc3cc(C)c4ccccc4n23)cc1 | -36.2% (active)
O=C(NCc1cccc(Cl)c1)c1ccc2nccn2c1 | -8.99%
COc1ccc(-c2nn(CC(=O)NC3CCCC3)c3c2cnc2ccc(F)cc23)cc1 | 19.4%
O=C(Nc1ccc(C(=O)O)c(O)c1)c1ccccc1 | 7.03%
COCCO[C@H]1C(=O)N(C2CCN(C(=O)c3ccsc3)CC2)[C@H]1c1ccncc1 | 6.99%
CN1C[C@H](NS(C)(=O)=O)CCC[C@@H](C(=O)N(C)Cc2cccnc2)CC1=O | 5.58%
CCc1ccccc1N1C(=O)CN(S(=O)(=O)CC)CC1(C)C(=O)NC1CCCCC1 (stereo not given) | -30.6% (active)
